The full data set covers some 21,000 targets. This sample favours those with the largest changes.
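Further: competitive profiling in live THP-1 cells: cysteine peptides tagged with an iodoacetamide desthiobiotin (IA-DTB) probe, intensity after compound treatment relative to DMSO-treated cells.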

Sequence of UniProt P07203 (P07203 whole entry, looked up): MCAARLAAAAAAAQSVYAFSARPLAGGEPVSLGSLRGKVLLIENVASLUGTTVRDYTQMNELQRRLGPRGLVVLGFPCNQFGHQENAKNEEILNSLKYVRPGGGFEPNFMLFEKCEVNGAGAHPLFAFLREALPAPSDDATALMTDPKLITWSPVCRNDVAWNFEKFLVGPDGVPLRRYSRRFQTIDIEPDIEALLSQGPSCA
Sequence of UniProt Q7Z4Q2 (Q7Z4Q2 whole entry, looked up): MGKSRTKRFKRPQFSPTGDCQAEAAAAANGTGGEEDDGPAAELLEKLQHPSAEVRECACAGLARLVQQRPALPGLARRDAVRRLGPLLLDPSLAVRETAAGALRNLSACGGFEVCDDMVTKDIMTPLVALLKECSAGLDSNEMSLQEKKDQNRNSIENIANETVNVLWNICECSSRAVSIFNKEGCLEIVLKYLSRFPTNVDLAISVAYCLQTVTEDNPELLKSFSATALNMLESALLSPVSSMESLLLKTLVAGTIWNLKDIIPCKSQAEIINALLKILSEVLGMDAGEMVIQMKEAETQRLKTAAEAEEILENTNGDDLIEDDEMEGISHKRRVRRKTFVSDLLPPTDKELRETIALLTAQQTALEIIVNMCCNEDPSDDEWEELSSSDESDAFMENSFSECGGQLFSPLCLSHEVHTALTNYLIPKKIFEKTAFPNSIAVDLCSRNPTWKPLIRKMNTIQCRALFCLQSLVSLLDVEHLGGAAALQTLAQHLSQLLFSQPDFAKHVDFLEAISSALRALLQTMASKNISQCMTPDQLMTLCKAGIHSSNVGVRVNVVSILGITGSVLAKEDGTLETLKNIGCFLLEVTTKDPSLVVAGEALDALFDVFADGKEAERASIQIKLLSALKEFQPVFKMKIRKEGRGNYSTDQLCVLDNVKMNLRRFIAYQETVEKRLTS
Sequence of UniProt Q86SF2 (Q86SF2 whole entry, looked up): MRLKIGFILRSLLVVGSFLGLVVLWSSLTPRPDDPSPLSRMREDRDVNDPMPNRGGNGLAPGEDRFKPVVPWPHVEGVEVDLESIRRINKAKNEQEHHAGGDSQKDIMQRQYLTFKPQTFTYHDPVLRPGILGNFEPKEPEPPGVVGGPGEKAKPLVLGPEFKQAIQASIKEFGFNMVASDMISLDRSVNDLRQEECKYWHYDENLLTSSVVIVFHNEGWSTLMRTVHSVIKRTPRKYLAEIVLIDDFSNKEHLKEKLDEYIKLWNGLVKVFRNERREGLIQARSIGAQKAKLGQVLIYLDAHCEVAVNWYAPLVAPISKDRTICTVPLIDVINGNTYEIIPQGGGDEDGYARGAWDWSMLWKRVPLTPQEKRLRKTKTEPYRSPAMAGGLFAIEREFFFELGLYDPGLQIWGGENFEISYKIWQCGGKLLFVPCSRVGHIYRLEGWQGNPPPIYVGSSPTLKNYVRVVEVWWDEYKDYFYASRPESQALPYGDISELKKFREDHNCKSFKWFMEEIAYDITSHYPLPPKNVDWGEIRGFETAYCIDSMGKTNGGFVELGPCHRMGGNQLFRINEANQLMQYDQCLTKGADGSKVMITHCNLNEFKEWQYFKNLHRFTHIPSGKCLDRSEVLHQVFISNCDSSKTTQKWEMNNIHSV
Sequence of UniProt P50440 (P50440 whole entry, looked up): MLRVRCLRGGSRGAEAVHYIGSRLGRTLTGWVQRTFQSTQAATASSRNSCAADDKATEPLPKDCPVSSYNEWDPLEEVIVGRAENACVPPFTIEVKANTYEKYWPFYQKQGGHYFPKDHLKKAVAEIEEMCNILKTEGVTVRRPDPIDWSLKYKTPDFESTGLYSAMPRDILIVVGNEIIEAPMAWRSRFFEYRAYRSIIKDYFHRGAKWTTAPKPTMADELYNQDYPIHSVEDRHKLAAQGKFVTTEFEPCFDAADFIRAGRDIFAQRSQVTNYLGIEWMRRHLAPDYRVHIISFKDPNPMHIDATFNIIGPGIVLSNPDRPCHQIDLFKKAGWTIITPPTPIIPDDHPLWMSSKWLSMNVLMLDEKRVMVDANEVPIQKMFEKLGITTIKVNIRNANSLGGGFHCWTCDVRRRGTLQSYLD
Sequence of UniProt Q9Y5Q8 (Q9Y5Q8 whole entry, looked up): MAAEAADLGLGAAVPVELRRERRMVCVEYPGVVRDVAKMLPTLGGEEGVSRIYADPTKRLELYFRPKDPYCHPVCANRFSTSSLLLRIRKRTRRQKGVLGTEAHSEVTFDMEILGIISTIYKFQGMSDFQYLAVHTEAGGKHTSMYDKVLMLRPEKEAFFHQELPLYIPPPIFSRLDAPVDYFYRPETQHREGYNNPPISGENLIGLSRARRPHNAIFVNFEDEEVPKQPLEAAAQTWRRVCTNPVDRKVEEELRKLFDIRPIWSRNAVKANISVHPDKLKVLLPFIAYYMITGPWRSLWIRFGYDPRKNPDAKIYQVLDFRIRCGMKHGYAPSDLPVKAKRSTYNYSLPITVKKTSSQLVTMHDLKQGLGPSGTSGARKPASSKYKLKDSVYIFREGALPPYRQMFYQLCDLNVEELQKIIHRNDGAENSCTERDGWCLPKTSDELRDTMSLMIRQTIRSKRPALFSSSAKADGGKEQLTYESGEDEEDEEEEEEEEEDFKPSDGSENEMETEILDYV
Sequence of UniProt Q9BRR8 (Q9BRR8 whole entry, looked up): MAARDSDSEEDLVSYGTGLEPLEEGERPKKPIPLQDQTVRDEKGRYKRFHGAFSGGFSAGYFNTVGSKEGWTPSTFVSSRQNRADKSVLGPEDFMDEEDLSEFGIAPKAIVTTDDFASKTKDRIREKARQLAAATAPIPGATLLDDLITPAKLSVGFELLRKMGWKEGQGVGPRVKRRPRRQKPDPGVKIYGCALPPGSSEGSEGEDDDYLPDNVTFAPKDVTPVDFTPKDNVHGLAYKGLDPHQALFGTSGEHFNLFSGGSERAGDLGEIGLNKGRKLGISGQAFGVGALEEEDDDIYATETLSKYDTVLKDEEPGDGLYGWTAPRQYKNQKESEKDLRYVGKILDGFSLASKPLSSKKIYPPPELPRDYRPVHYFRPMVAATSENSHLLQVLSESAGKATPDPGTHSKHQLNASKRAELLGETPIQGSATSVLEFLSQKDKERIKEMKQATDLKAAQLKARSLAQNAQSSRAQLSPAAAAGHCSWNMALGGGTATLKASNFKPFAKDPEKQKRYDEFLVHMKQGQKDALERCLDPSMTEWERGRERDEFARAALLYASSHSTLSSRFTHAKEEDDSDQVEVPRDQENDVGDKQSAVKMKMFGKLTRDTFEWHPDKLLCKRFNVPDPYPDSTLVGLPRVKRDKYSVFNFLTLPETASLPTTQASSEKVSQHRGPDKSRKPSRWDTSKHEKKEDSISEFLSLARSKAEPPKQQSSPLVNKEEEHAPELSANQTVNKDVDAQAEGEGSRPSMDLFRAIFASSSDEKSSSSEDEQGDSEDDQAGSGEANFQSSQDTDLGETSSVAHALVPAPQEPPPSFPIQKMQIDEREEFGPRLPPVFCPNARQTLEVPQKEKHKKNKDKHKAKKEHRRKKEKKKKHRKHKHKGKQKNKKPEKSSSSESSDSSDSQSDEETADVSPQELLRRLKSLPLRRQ
Sequence of UniProt Q00403 (Q00403 whole entry, looked up): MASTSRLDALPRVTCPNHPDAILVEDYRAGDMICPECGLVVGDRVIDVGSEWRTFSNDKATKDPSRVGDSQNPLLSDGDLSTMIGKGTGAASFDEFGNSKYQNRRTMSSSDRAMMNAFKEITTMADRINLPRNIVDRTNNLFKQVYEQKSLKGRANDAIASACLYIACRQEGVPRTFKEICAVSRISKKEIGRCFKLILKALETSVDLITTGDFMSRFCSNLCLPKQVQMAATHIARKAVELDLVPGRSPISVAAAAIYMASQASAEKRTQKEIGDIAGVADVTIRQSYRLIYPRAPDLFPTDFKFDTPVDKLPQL
Sequence of UniProt P78347 (P78347 whole entry, looked up): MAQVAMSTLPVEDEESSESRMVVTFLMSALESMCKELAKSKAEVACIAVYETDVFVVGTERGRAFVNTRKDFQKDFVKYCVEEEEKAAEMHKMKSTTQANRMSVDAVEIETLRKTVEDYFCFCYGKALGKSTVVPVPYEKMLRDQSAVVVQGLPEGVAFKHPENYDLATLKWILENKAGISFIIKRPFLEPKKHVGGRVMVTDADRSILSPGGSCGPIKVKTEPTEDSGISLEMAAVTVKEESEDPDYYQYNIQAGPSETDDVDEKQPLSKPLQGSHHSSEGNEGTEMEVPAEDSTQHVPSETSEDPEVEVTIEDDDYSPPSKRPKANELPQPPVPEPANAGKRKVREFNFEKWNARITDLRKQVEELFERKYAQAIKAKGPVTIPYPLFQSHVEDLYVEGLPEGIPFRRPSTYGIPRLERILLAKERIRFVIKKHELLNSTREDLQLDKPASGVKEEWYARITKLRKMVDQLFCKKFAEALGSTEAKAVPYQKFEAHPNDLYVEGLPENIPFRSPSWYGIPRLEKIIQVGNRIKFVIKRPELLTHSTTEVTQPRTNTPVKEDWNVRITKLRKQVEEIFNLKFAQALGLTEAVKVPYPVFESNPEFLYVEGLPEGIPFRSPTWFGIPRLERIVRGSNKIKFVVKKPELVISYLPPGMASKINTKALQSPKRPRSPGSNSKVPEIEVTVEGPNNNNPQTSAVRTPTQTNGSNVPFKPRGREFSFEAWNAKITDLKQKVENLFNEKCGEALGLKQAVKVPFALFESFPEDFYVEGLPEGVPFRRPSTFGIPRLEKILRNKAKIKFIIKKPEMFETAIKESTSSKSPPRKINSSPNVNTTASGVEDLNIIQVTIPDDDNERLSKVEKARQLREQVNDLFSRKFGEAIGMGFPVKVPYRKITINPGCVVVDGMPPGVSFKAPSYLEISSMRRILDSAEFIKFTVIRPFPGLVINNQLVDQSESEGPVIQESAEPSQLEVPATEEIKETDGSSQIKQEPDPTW
Sequence of UniProt Q9BSH5 (Q9BSH5 whole entry, looked up): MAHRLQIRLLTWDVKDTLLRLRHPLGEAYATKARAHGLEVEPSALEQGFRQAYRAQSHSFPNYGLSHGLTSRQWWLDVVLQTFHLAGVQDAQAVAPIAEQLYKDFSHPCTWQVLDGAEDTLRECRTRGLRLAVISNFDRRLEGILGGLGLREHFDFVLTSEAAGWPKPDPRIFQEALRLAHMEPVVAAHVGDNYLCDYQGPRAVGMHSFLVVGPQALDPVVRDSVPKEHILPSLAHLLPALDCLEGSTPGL

Compound in the first test: Cc1cc(ccc1-c1ccccc1)C(=O)N1CCCN(CC1)C(=O)CCl [compound 10]
Description: probe-labelled cysteine peptide fold change vs DMSO (competition) (log2 fold change); higher = less target engagement (more negative = stronger competition). The conditions noted are these: 10 µM; THP-1; incubation time: 4 h.
For the target “FRMD8_Q9BZ67_206_LDSFLPAHLCK (UniProt Q9BZ67)”, the “probe-labelled cysteine peptide fold change” value is -0.0859.
With “HDDC3_Q8N4P3_133_CTPEGWSEHR (UniProt Q8N4P3)”, the “probe-labelled cysteine peptide fold change” value was 0.13.
As to “FHL1_Q13642_150_GEDFYCVTCHETK (UniProt Q13642)”, the “probe-labelled cysteine peptide fold change” value worked out at 0.107.
In the case of “GALNT7_Q86SF2_545_GFETAYCIDSMGK (UniProt Q86SF2)”, the “probe-labelled cysteine peptide fold change” value is -0.0613.
For “GFPT1_Q06210_264_VDSTTCLFPVEEK (UniProt Q06210)”, the “probe-labelled cysteine peptide fold change” value was -0.0167.
Same read-out and setting: then “GDAP2_Q9NXN4_148_TAAESSLYSCYR (UniProt Q9NXN4)”, with -0.0153.
With “HDAC10_Q969S8_508_LLCVALGQLDRPPDLAHDGR (UniProt Q969S8)”, the “probe-labelled cysteine peptide fold change” value is 0.15.
For the target “GOLGA2_Q08379_984_ERPGLGSNPCIPFFYR (UniProt Q08379)”, the “probe-labelled cysteine peptide fold change” value is -0.149.
Turning to “HERC2_O95714_1037_ISSCLDFEQHSR (UniProt O95714)”, the “probe-labelled cysteine peptide fold change” value was 0.0441.
Take “GPC4_O75487_341_VFQGCGPPK (UniProt O75487)”: the “probe-labelled cysteine peptide fold change” value is -0.24.
For the target “GATM_P50440_131_KAVAEIEEMCNILK (UniProt P50440)”, the “probe-labelled cysteine peptide fold change” value was -0.0751.
Same read-out and setting: then “GRN_P28799_178_CITPTGTHPLAK (UniProt P28799)”, with -0.279; and “HK3_P52790_840_AAQLCGAGVAAVVEK (UniProt P52790)”, with 0.169; and “GSPT1_P15170_464_TAGTICLETFK (UniProt P15170)”, with 0.00954.
Consider “HCK_P08631_241_LSVPCMSSK (UniProt P08631)”, for which the “probe-labelled cysteine peptide fold change” value was -0.0986.
Regarding “GTF3C5_Q9Y5Q8_75_DPYCHPVCANR (UniProt Q9Y5Q8)”, the “probe-labelled cysteine peptide fold change” value came to 0.121.
For “FLAD1_Q8NFF5_338_LTLDSEEEGPLEECLAYLTAR (UniProt Q8NFF5)”, the “probe-labelled cysteine peptide fold change” value was -0.0485.
Still for that read-out and setting: then “GPX1_P07203_78_GLVVLGFPCNQFGHQENAKNEEILNSLK (UniProt P07203)”, with -0.208.
For the target “FGR_P09769_415_LIKDDEYNPCQGSK (UniProt P09769)”, the “probe-labelled cysteine peptide fold change” value is -0.148.
Regarding “GPATCH1_Q9BRR8_485_AQLSPAAAAGHCSWNMALGGGTATLK (UniProt Q9BRR8)”, the “probe-labelled cysteine peptide fold change” value is -0.0776.
As for “GTF3C4_Q9UKN8_376_CVPLYHPYQK (UniProt Q9UKN8)”, the “probe-labelled cysteine peptide fold change” value is 0.0788.
As to “GATD3B_A0A0B4J2D5_177_EFHQAGKPIGLCCIAPVLAAK<|>GATD3A_P0DPI2_177_EFHQAGKPIGLCCIAPVLAAK (UniProt P0DPI2)”, the “probe-labelled cysteine peptide fold change” value was -0.563.
Turning to “HDHD3_Q9BSH5_109_DFSHPCTWQVLDGAEDTLR (UniProt Q9BSH5)”, the “probe-labelled cysteine peptide fold change” value is -0.47.
With “HDAC10_Q969S8_23_LLWDDPECEIERPER (UniProt Q969S8)”, the “probe-labelled cysteine peptide fold change” value is -0.294.
Regarding “GTF2B_Q00403_34+37_AGDMICPECGLVVGDR (UniProt Q00403)”, the “probe-labelled cysteine peptide fold change” value turned out to be 0.105.
Same read-out and setting: then “GTF2I_P78347_475_MVDQLFCK (UniProt P78347)”, with -0.213.
On to “HEATR3_Q7Z4Q2_57_ECACAGLAR (UniProt Q7Z4Q2)”, for which the “probe-labelled cysteine peptide fold change” value is -1.43.

Staying with this test, now noted: 50 µM; THP-1; incubation time: 4 h.
On to “FRMD8_Q9BZ67_206_LDSFLPAHLCK (UniProt Q9BZ67)”, for which the “probe-labelled cysteine peptide fold change” value was -0.347.
In the case of “HDDC3_Q8N4P3_133_CTPEGWSEHR (UniProt Q8N4P3)”, the “probe-labelled cysteine peptide fold change” value was -0.00995.
“FHL1_Q13642_150_GEDFYCVTCHETK (UniProt Q13642)”: the “probe-labelled cysteine peptide fold change” value was -0.0472.
In the case of “GALNT7_Q86SF2_545_GFETAYCIDSMGK (UniProt Q86SF2)”, the “probe-labelled cysteine peptide fold change” value came out at 0.095.
For “GFPT1_Q06210_264_VDSTTCLFPVEEK (UniProt Q06210)”, the “probe-labelled cysteine peptide fold change” value is 0.203.
“GDAP2_Q9NXN4_148_TAAESSLYSCYR (UniProt Q9NXN4)”: the “probe-labelled cysteine peptide fold change” value worked out at 0.00868.
On to “HDAC10_Q969S8_508_LLCVALGQLDRPPDLAHDGR (UniProt Q969S8)”, for which the “probe-labelled cysteine peptide fold change” value is 0.0528.
The same measure, in the same setting: under “GOLGA2_Q08379_984_ERPGLGSNPCIPFFYR (UniProt Q08379)” stands -0.0471.
Regarding “HERC2_O95714_1037_ISSCLDFEQHSR (UniProt O95714)”, the “probe-labelled cysteine peptide fold change” value was 0.321.
Consider “GPC4_O75487_341_VFQGCGPPK (UniProt O75487)”, for which the “probe-labelled cysteine peptide fold change” value was -0.0603.
As to “GATM_P50440_131_KAVAEIEEMCNILK (UniProt P50440)”, the “probe-labelled cysteine peptide fold change” value was -0.22.
On to “GRN_P28799_178_CITPTGTHPLAK (UniProt P28799)”, for which the “probe-labelled cysteine peptide fold change” value is -0.341.
Take “HK3_P52790_840_AAQLCGAGVAAVVEK (UniProt P52790)”: the “probe-labelled cysteine peptide fold change” value was -0.0558.
As for “GSPT1_P15170_464_TAGTICLETFK (UniProt P15170)”, the “probe-labelled cysteine peptide fold change” value amounted to 0.0941.
On to “HCK_P08631_241_LSVPCMSSK (UniProt P08631)”, for which the “probe-labelled cysteine peptide fold change” value was 0.102.
Consider “GTF3C5_Q9Y5Q8_75_DPYCHPVCANR (UniProt Q9Y5Q8)”, for which the “probe-labelled cysteine peptide fold change” value turned out to be 0.621.
Consider “FLAD1_Q8NFF5_338_LTLDSEEEGPLEECLAYLTAR (UniProt Q8NFF5)”, for which the “probe-labelled cysteine peptide fold change” value worked out at 0.177.
In the case of “GPX1_P07203_78_GLVVLGFPCNQFGHQENAKNEEILNSLK (UniProt P07203)”, the “probe-labelled cysteine peptide fold change” value is -1.3.
Take “FGR_P09769_415_LIKDDEYNPCQGSK (UniProt P09769)”: the “probe-labelled cysteine peptide fold change” value is -0.205.
Still for that read-out and setting: then “GPATCH1_Q9BRR8_485_AQLSPAAAAGHCSWNMALGGGTATLK (UniProt Q9BRR8)”, with -1.25; and “GTF3C4_Q9UKN8_376_CVPLYHPYQK (UniProt Q9UKN8)”, with 0.144; and “GATD3B_A0A0B4J2D5_177_EFHQAGKPIGLCCIAPVLAAK<|>GATD3A_P0DPI2_177_EFHQAGKPIGLCCIAPVLAAK (UniProt P0DPI2)”, with -1.98.
On the same count and under the same terms, then “HDHD3_Q9BSH5_109_DFSHPCTWQVLDGAEDTLR (UniProt Q9BSH5)”, with -1.92; and “HDAC10_Q969S8_23_LLWDDPECEIERPER (UniProt Q969S8)”, with -0.208.
“GTF2B_Q00403_34+37_AGDMICPECGLVVGDR (UniProt Q00403)”: the “probe-labelled cysteine peptide fold change” value was 0.0895.
In the case of “GTF2I_P78347_475_MVDQLFCK (UniProt P78347)”, the “probe-labelled cysteine peptide fold change” value was found to be 0.51.
“HEATR3_Q7Z4Q2_57_ECACAGLAR (UniProt Q7Z4Q2)”: the “probe-labelled cysteine peptide fold change” value is -4.94.

The record behind these values is the supplement of paper PMC12067093, “Discovery and optimisation of a covalent ligand for TRIM25 and its application to targeted protein ubiquitination” (Chemical Science, 2025).
